Test results published in PubChem BioAssay.
Activity calls are given as the source filed them. Unless noted, how the calls were made is not given here.

Key:
[1] = A549 cell viability effects, profiling panel, calcein-AM fluorescence, 48 h, basal (AID 1162); conditions: higher = more signal; further: test concentration not given here
[2] = adipocyte viability effects, profiling panel, cell-based, 3T3-L1 adipocytes, calcein-AM fluorescence, 48 h, basal (AID 1163); conditions: 3T3-L1 adipocytes viability, higher = more signal; further: test concentration not given here
[3] = HepG2 cell viability effects, profiling panel, calcein-AM fluorescence, 48 h, basal (AID 1164); conditions: higher = more signal; further: test concentration not given here
[4] = MM1S cell viability effects, profiling panel, calcein-AM fluorescence, 48 h, basal (AID 1165); conditions: higher = more signal;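 further: viability of MM1S multiple myeloma cells under basal unstimulated conditions; test concentration not given here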
[5] = basal RPMI8226 viability, no added stimulus, profiling panel, cell-based, calcein-AM fluorescence, 48 h, PK04 Diversity Set (AID 1166); conditions: RPMI8226 myeloma viability, higher = more signal;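 further: cells grown under basal conditions without added stimulus; test concentration not given here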
[6] = basal HepG2 mitochondrial membrane potential changes, profiling panel, cell-based, JC-1 fluorescence, 24 h, 100 nL compound (AID 1167); conditions: higher = more signal; further: test concentration not given here
[7] = basal 3T3-L1 adipocyte mitochondrial potential changes, profiling panel, cell-based, JC-1 fluorescence, 3T3-L1 adipocytes, 24 h, 100 nL compound (AID 1168); conditions: JC-1 mitochondrial fluorescence, higher = more signal, called active from +8 up or from −8 down; further: test concentration not given here
[8] = basal RPMI8226 mitochondrial membrane potential changes, profiling panel, cell-based, JC-1 fluorescence, 24 h, 100 nL compound (AID 1169); conditions: RPMI8226 myeloma, JC-1 mitochondrial potential fluorescence, higher = more signal; further: test concentration not given here
[9] = basal MM1S mitochondrial membrane potential changes, profiling panel, cell-based, JC-1 fluorescence, 24 h, 100 nL compound (AID 1170); conditions: higher = more signal; further: test concentration not given here
[10] = A549 lung cancer cell viability effects, profiling panel, resazurin fluorescence, 24 h, PK04 Diversity Set (AID 1171); conditions: higher = more signal, called active from +8 up or from −8 down; further: test concentration not given here
[11] = HepG2 liver cancer cell viability effects, profiling panel, resazurin fluorescence, 24 h, PK04 Diversity Set (AID 1172); conditions: higher = more signal; further: test concentration not given here
[12] = basal S. cerevisiae growth modulation, no modifier, primary screen, OD600, strain BY4716, 24 h, basal condition (AID 1173); conditions: OD600, 24 h, higher = more signal, called active from +8 up or from −8 down
[13] = MM1S myeloma cell viability, profiling panel, resazurin fluorescence, basal, 24 h, PK04 Diversity Set (AID 1174); conditions: higher = more signal, called active from +8 up or from −8 down;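 further: MM1S multiple myeloma cell line; test concentration not given here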
[14] = biological target: Dihydroorotate dehydrogenase (quinone), mitochondrial (Plasmodium falciparum (isolate 3D7)) (UniProt Q08210); experiment: PfDHODH enzyme inhibitors, primary screen, biochemical, C-terminal His tag, absorbance 600 nm (AID 1175); conditions: DCIP absorbance 600 nm, higher = more signal, called active from +8 up or from −8 down;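 further: recombinant parasite enzyme with a five histidine tag at its C terminus; test concentration not given here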
[15] = P. aeruginosa biofilm formation inhibitors, primary screen, strain PAO1, LB-PBS medium, absorbance 600 nm (AID 1176); further: test concentration not given here; conditions: P. aeruginosa PAO1 growth/biofilm, A600, 12 h; higher = more signal
[16] = S. cerevisiae RM11-1a growth modifiers, primary screen, strain RM11-1a, OD600, basal, 24 h (AID 1177); conditions: OD600, 24 h, higher = more signal, called active from +8 up or from −8 down;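 further: cultures grown under basal conditions with no added stressor; test concentration not given here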
[17] = E. coli acrAB mutant growth effects, primary screen, E. coli filamentation inducers, strain DRC39, OD650, 24 h (AID 1178); conditions: higher = more signal, called active from +8 up or from −8 down;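 further: growth measured as culture turbidity by optical density at 650 nm; test concentration not given here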
[18] = E. coli acrAB mutant growth effects, primary screen, E. coli filamentation inducers, strain DRC39, OD650, 48 h (AID 1179);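 further: screen aims at cell division blockers that make cells filament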; conditions: E. coli DRC39 delta-acrAB growth, higher = more signal, called active from +8 up or from −8 down
[19] = RPMI8226 myeloma cell viability, profiling panel, resazurin fluorescence, basal, 24 h, PK04 Diversity Set (AID 1180); conditions: higher = more signal;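 further: RPMI8826 multiple myeloma cell line at 5000 cells per well; test concentration not given here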
[20] = biological target: E3 ubiquitin-protein ligase XIAP (Homo sapiens) (UniProt P98170); experiment: XIAP binders, primary screen, biophysical, small-molecule microarray, fluorescence 635 nm (AID 1181); conditions: small-molecule microarray binding, higher = more signal;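 further: score merges 667 nm emission and signal to noise over triplicate slides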
Sequence of E3 ubiquitin-protein ligase XIAP (Homo sapiens) (P98170 whole entry, looked up): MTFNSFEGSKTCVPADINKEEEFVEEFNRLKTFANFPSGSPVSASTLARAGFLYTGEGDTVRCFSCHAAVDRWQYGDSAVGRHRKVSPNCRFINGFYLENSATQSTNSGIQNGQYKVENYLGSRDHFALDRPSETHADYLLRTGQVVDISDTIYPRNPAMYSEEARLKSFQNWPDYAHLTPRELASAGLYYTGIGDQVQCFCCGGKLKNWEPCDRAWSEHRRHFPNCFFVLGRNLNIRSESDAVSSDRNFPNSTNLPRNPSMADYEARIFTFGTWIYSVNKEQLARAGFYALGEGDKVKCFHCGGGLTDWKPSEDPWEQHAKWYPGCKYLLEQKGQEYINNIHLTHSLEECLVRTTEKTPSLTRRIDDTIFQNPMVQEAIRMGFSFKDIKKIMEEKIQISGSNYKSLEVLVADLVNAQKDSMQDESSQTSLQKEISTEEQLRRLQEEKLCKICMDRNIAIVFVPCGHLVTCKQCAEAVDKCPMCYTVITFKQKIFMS

Sequence of Dihydroorotate dehydrogenase (quinone), mitochondrial (Plasmodium falciparum (isolate 3D7)) (Q08210 whole entry, looked up): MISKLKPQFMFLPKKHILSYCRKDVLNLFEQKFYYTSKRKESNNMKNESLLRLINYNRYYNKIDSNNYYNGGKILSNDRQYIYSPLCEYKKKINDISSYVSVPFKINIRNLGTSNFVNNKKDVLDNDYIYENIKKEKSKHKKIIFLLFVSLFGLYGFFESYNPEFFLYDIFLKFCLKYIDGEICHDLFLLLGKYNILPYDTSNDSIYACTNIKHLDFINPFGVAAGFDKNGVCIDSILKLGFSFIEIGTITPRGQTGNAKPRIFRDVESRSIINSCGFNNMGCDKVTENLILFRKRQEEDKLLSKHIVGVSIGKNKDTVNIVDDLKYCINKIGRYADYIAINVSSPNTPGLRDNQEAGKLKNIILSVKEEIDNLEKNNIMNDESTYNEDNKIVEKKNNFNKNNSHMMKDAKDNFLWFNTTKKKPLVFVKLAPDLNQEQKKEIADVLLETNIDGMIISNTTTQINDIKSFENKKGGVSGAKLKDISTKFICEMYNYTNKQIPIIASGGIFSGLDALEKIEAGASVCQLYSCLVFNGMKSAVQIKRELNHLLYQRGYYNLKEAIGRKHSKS

Row | SMILES | z-score [1] | z-score [2] | z-score [3] | z-score [4] | z-score [5] | z-score [6] | z-score [7] | z-score [8] | z-score [9] | z-score [10] | z-score [11] | z-score [12] | z-score [13] | composite z-score [14] | z-score [15] | z-score [16] | z-score [17] | z-score [18] | z-score [19] | composite z-score [20]
1 | COc1ccc([Si](C)(C)[C@H]2[C@H](CC(=O)N3CCC[C@H]3CO)O[C@@]3(C(=O)N(Cc4cccc(N5C(=O)c6cccc7cccc5c67)c4)c4ccccc43)[C@@H]2C)cc1 | -0.577 | 0.453 | -0.507 | -1.99 | -3.99 | 1.12 | -0.69 (inactive) | -1.12 | -0.388 | -0.892 (inactive) | -1.13 | 0.547 (inactive) | -0.712 (inactive) | -1.74 (inactive) | 0.495 (inactive) | 1 (inactive) | -0.672 (inactive) | -0.881 (inactive) | -1.28 | 0.013
2 | CC1CC/C=C\[C@H]2OC34C=CCN(C(C)(C)C)C(=O)[C@H]3N(CCCCCCO)C(=O)[C@@H]4C2C(=O)O1 (stereo not given in full) | 0.406 | 0.305 | 1.08 | 0.742 | 0.298 | 0.436 | 1.11 (inactive) | 0.563 | -0.166 | -0.43 (inactive) | -0.0231 | -0.51 (inactive) | -1.72 (inactive) | -1.07 (inactive) | -0.401 (inactive) | 0.0296 (inactive) | 0.504 (inactive) | 0.749 (inactive) | -1.14 | 0.191
3 | C=C(COC)/C(=C/C[C@@H](OC(C)=O)c1ccc(CO)o1)c1cnc2ccccc2c1 | -0.11 | 0.523 | -0.856 | 0.0139 | -0.672 | -0.733 | -0.306 (inactive) | -0.33 | 1.33 | -0.874 (inactive) | -0.956 | -0.677 (inactive) | 0.915 (inactive) | -8.64 (active) | 0.579 (inactive) | 0.704 (inactive) | 0.685 (inactive) | -0.0551 (inactive) | 0.47 | 0.0225
4 | [N-]=[N+]=NCc1ccccc1[C@@H]1OC(c2ccc(OCCCO)cc2)=N[C@]1(CCS(=O)(=O)c1ccccc1)C(=O)NCc1ccccc1 | -0.137 | 1.09 | 0.0616 | -0.158 | -1.04 | -0.0428 | 0.0135 (inactive) | -0.143 | -0.979 | 0.201 (inactive) | 0.239 | 0.743 (inactive) | -0.304 (inactive) | 0.59 (inactive) | 0.882 (inactive) | 0.797 (inactive) | 0.198 (inactive) | -0.678 (inactive) | 0.144 | 0.194
5 | COCCn1c(C(=O)N2CCCC2)cc2c1C[C@H]1CN(C(=O)c3ccccc3)[C@@](Cc3ccc(F)cc3)(C(=O)OC)[C@@H]21 | -1.27 | 0.25 | -0.366 | -1.21 | -1.22 | 0.584 | -0.757 (inactive) | -0.37 | -1.37 | 0.409 (inactive) | 0.203 | 0.734 (inactive) | -0.829 (inactive) | -0.343 (inactive) | 0.315 (inactive) | 0.39 (inactive) | -0.0243 (inactive) | -0.622 (inactive) | -1.37 | 0.0927
6 | CCCCCC1=C2CNC(CCC)(C(=O)OC)C=C2C(C)C1=O (stereo not given) | -1.22 | -0.388 | 0.62 | 0.0829 | -0.282 | -0.24 | -0.283 (inactive) | -0.18 | -1.13 | -0.606 (inactive) | -1.08 | 0.381 (inactive) | -1.34 (inactive) | -1.62 (inactive) | 0.796 (inactive) | 0.891 (inactive) | 0.0107 (inactive) | 0.56 (inactive) | -0.888 | 0.347
7 | COc1ccc([Si](C)(C)[C@H]2[C@H](CC(=O)N3Cc4ccccc4C[C@H]3CO)O[C@@]3(C(=O)N(Cc4ccc(N5CCC5=O)cc4)c4ccccc43)[C@@H]2C)cc1 | -0.279 | 0.656 | -0.727 | -2.32 | -3.26 | 1.67 | 0.657 (inactive) | -1.04 | -0.928 | -0.0964 (inactive) | 0.194 | -0.535 (inactive) | -1.56 (inactive) | -3.08 (inactive) | 0.201 (inactive) | 1.83 (inactive) | -0.0476 (inactive) | -0.421 (inactive) | -1.26 | 0.216
8 | O=C1O[C@H](c2ccccc2)[C@H](c2ccccc2)N2[C@H]1[C@@H](C(=O)NC[C@H](O)c1ccccc1)[C@]1(C(=O)Nc3ccccc31)[C@H]2c1ccc(OCCO)cc1 | -0.425 | 1.61 | -1.41 | -2.53 | -3.09 | -2.29 | 1.95 (inactive) | -1.21 | -1.21 | -0.333 (inactive) | 0.293 | 1.3 (inactive) | -2.05 (inactive) | 0.0379 (inactive) | 4.04 (inactive) | 3.05 (inactive) | 0.0797 (inactive) | 0.0403 (inactive) | -3.16 | -0.0272
9 | CN1C(=O)C2C=CC(C(O)c3ccc(I)cc3)N(N3CCCCC3)C2C1=O (stereo not given) | -0.481 | -0.111 | -0.619 | -3.7 | -0.955 | -0.62 | -0.435 (inactive) | -0.484 | -0.624 | -0.799 (inactive) | -1.17 | -3.86 (inactive) | -2.13 (inactive) | 0.0552 (inactive) | 0.338 (inactive) | -0.0818 (inactive) | -0.709 (inactive) | -1.11 (inactive) | -1.26 | 0.33
